Rows were chosen to be rich in hits. Some 27% of all compounds tested hit in one or more screens of this group.
PTK2B oligo ant = blocks oligomerization of human Pyk2 in cells; z-score (the deposit names both 25 µM and 10 µM); 99,000 compounds, 0.83% hits; Q14289; Q293 cells, Pyk2 FERM NanoBiT luminescence; hits give low values;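 active = Z-score of -3 or lower, scaled per plate to the spread of control and sample wells; inactive = z-score above -3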;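 note: negative z-score means lost luminescence so less FERM oligomerization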
CYP2C9 inhib = human CYP2C9 inhibition. P11712. CYP2C9 Supersomes, luciferin-H conversion, luminescence. inhibition, % at 5 µM. 96,000 compounds, 20% hits. AID 777;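 active = blocking of liver enzyme CYP2C9 beyond about 50% at 5 µM, limit read from the data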
CYP2C19 act = increases human CYP2C19 enzyme activity. P33261. AID 1025. 96,000 tested, under 10 active. activation factor at 5 µM. recombinant CYP2C19, luciferin-H EGE luminescence; hits give high values; 0 = fully inhibited enzyme, 1 = untreated enzyme;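 active = activation factor of at least 2 at 5 µM in the primary screen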;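 note: 0 = wells with 2.5 mM tranylcypromine and 1 = vehicle-only wells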
Target sequence (P33261 whole entry, looked up): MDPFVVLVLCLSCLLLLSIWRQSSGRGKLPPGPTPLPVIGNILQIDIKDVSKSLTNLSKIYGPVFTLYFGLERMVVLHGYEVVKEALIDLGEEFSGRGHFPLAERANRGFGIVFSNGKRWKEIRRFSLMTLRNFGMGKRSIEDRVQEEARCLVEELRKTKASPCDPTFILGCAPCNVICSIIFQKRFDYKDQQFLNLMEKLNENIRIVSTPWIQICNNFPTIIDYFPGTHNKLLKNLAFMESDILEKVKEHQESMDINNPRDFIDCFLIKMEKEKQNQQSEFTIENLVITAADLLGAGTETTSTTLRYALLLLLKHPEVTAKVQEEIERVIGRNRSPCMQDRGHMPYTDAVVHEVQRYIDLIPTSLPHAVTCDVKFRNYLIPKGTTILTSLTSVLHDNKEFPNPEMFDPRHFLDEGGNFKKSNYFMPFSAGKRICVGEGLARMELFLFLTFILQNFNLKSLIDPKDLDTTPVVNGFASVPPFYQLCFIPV
Cav32 inh = blocks human Cav3.2 T-type calcium channel. O95180. Cav3.2-expressing cells, Fluo-4 calcium fluorescence FDSS; hits give low values. B-score at 10 µM. 100,000 compounds, 4% hits;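 active = single-dose well whose peak fluorescence ratio is a statistical outlier from its plate by either plate-standardised score or position-corrected B-score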
CYP2C19 inh = inhibitors of human CYP2C19; P33261; CYP2C19 Supersomes, luciferin-H EGE luminescence, 30 min; inhibition, % at 5 µM; 96,000 compounds, 21% hits;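 active = CYP2C19 inhibition above a set limit at 5 µM in the primary screen, cut at about 50% in these data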;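 note: plate controls were negative control wells for no effect and 2.5 mM tranylcypromine positive control for full effect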
CYP2C9 act = increases human cytochrome P450 2C9 activity; AID 1024; P11712; recombinant CYP2C9, luciferin-H conversion, luminescence; hits give high values; factor 1 = untreated enzyme, 0 = blocked; activation factor at 5 µM; 96,000 compounds, 1.4% hits;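 active = activation factor of 2 or more for CYP2C9 at a 5 µM dose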;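 note: 0 = sulfaphenazole-blocked wells and 1 = vehicle-only wells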
Starred values were filed as active, the others as inactive; x = no result shown.

SMILES	PTK2B oligo ant	CYP2C9 inhib	CYP2C19 act	Cav32 inh	CYP2C19 inh	CYP2C9 act
C=CCOC(=O)C1=C[C@@H](c2cn(C(C)=O)c3ccccc23)C[C@@H](OCc2ccc(CO)cc2)O1	x	x	x	-0.61	x	x
COCCn1nnnc1C(c1cccs1)N1CCN(c2cc(C)ccc2C)CC1 (configuration not stated)	-1.7	62*	0.6	-4.3*	38	0.4
CC(=O)Nc1ccc(S(=O)(=O)N2CCN(CCCOc3ccccc3Cl)CC2)cc1	-1.2	48	0.3	2.5	68*	0.5
Cc1cc(Nc2ccccc2Cl)n2nnnc2n1	0.41	6	0.9	0.034	11	0.9
CCSc1ccccc1C(=O)Nc1cccc(OC)c1	-0.08	7	0.6	-0.28	41	0.9
CCOc1ccc(C2/C(=C(/O)c3ccc(Cl)cc3)C(=O)C(=O)N2CCCN(C)C)cc1OC (configuration not stated)	x	-30	1.3	x	-26	1.3
Cc1ccc(CS(=O)(=O)CCC(=O)NCCCN2CCCC2)cc1	-0.7	10	1.1	x	-9	0.9
CC(=O)Nc1cccc(OCC(=O)Nc2ccccc2)c1	0.17	-26	0.7	x	34	1.3
COc1ccc(N=c2oc3cc(O)ccc3cc2C(=O)NCC2CCCO2)c(OC)c1 (configuration not stated)	-2.6	23	1	-1.2	3	0.8
COc1ccccc1N(C(=O)CNS(=O)(=O)c1ccccc1)C(C(=O)NCc1ccco1)C(C)C (configuration not stated)	0.31	34	0.8	-0.023	23	0.7
Cc1ccccc1N1CCN(S(=O)(=O)c2ccc3oc(=O)ccc3c2)CC1	-0.63	80*	0.6	-1.4	41	0.2
CCCOc1ccc(/C(O)=C2/C(=O)C(=O)N(CCN(C)C)C2c2ccncc2)cc1 (configuration not stated)	0.45	x	x	-0.1	x	x
O=C(COc1ncnc2scc(-c3ccc(Cl)cc3)c12)NCc1ccco1	-0.42	16	0.7	-2.2	26	0.8
CCn1cc(C(=O)NC2CC3CCC2C3)c(=O)c2ccc(C)nc21 (configuration not stated)	x	2	0.9	x	13	1
COc1ccc(OC)c(C2C(C(=O)N(C)C)=C(C)Nc3nc4ccccc4n32)c1 (configuration not stated)	0.4	0	1.1	0.59	-9	1
Cc1cc(C)n(CC(O)Cn2ccc3ccccc32)n1 (configuration not stated)	-0.44	41	0.3	0.46	72*	0.6
O=C1CCCc2ccccc2N1Cc1cccc(Cl)c1	-0.63	72*	0.2	x	84*	0.3
O=C1CC(N2CCN(S(=O)(=O)c3cccc(C(F)(F)F)c3)CC2)C(=O)N1Cc1ccccc1 (configuration not stated)	1.3	-20	0.4	-1.7	59*	1.2
O=C(CSc1nc2ccccc2s1)N1c2ccccc2Sc2ccc(C(F)(F)F)cc21	0.11	36	1	-2.2	-3	0.6
Cc1cc(C)cc(Oc2nc(-c3ccccc3)cc(C)c2S(C)(=O)=O)c1	-1.6	89*	0.5	-2.3	52*	0.1
CCCCn1c(NCc2ccccc2NS(=O)(=O)c2ccc(C)cc2)nc2ccccc21	-0.36	50*	0.8	-1.2	21	0.5
CCN1CCN(C(=O)c2cc3cc4cc(OC)ccc4nc3s2)CC1	0.01	31	0.8	x	16	0.7
COC(=O)c1ccccc1NC(=O)c1ccc(COc2cccc3ccccc23)o1	-0.69	58*	0.7	-1.1	33	0.4
O=C(OCC(=O)N1CCN(C(=O)c2ccco2)CC1)c1cn(-c2ccccc2)nc1-c1ccccc1	-0.78	68*	0.6	-2.5	43	0.3
Cn1c(SCC(=O)c2ccccc2)nnc1C1CC1	0.07	0	0.5	-0.46	50*	1
SMILES	PTK2B oligo ant	CYP2C9 inhib	CYP2C19 act	Cav32 inh	CYP2C19 inh	CYP2C9 act
COc1ccc(C(C)=O)c(Oc2nc(CN3CCOCC3)nc3scc(-c4cccs4)c23)c1	-0.4	51*	0.6	-1.9	44	0.5
CCO[C@@H]1OC(C(=O)N2CCOCC2)=C[C@H](c2ccccc2)[C@H]1CCCO	x	x	x	0.22	x	x
CC1(C)Cc2c(C#N)c(SCCC#N)nc(N3CCOCC3)c2CS1	-0.76	92*	0.5	-3.9*	51*	0.1
CCc1nc2ccccc2n1Cc1cc(=O)n2cc(C)ccc2n1	-0.17	36	0.8	0.65	16	0.6
O=C(CN1CCN(CCC(=O)Nc2ccccc2F)CC1)Nc1ccc(Cl)cc1	0.5	46	0.8	x	23	0.5
CCCNC(=O)c1c[nH]c2ccc(S(=O)(=O)N(C)c3ccc(OCC)cc3)cc2c1=O	x	83*	0.6	-1.7	45	0.2
CC(=O)NC1(C(F)(F)F)C(=O)Nc2c1c(=O)[nH]c(=O)n2Cc1ccco1 (configuration not stated)	1.4	-24	1.3	x	-26	1.2
Cc1ccc(S(=O)(=O)Oc2ccccc2/C=N/NC(=O)c2c(Cl)cnn2C)cc1	-1.1	x	x	-8.9*	x	x
Cc1ccc(C)c(NC(=O)c2ccccc2O)c1	-1	51*	0.7	-2.7	33	0.5

Compound activity from PubChem.
